This note sets out measurements from PubChem BioAssay (NCI).

About 83,000 compounds went through this panel and 20% of them were active in at least one assay; those are over-represented in the sample as a whole.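 Testing used 96-well plates and a 48-hour single-concentration exposure. Example: -40 means 40% of the starting cells died.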 Calls of active or inactive are those of the source. Rule for the calls: active = growth percent below 10; inactive = the rest.

The subject of the assay is MDA-MB-468 breast. In words: NCI-60 one-dose screen, 48 h (100 = growth as untreated, 0 = no growth, -100 = all killed). The settings on record: 10 µM unless noted.
In the case of `CC(O)c1nc2c(c(=O)n(C)c(=O)n2C)n1C` (stereo not given), the growth was 105% (inactive).
Next, `O=C(Nc1cccc(Cl)c1)Nc1cc(C(F)(F)F)ccc1Cl`: 1.29% (active); `C#C[C@]1(O)CCC2C3CCc4cc(OC5CCCC5)ccc4C3CC[C@@]21C` (stereo not given in full): 69.1% (inactive); `c1ccc(N2CCN(c3nncc4ccccc34)CC2)nc1`: 93.3% (inactive).
Next, `Cc1nc2sc(C(=O)Nc3cccc(Cl)c3C)c(N)c2cc1C(=O)/C=C/c1ccccc1`: 4.69% (active); `Cn1cc(-c2cnn3c(N)c(Br)c([C@@H]4CCCNC4)nc23)cn1`: 67.5% (inactive); `S=c1c2ncccc2c(-c2ccccn2)nn1Cc1ccccn1`: 111% (inactive).
Regarding `COc1ccc(-c2n[nH]c(=O)c3nc(NC(=S)Nc4ccc(Oc5ccccc5)cc4)sc23)cc1`, the growth was 98% (inactive).
Next, `CCOC(=O)c1ccc(Nc2ncnc3c2cnn3-c2cccc(F)c2)cc1`: 103% (inactive); `COc1ccc(/C=N/C2=C(C#N)C(c3ccccc3[N+](=O)[O-])c3ccc4ccccc4c3O2)cc1` (stereo not given): 104% (inactive); `CCOC(=O)C(Nc1ccccc1)C(=O)OCC`: 104% (inactive).
The same measure for `CN(C)CCN(C)CC(C)(C)C(=O)/C=C/c1ccc(Cl)c(Cl)c1`: -83.6% [100 µM] (active).
The same measure for `O=C(O)c1cccc2c1C(=O)N(c1ccc3c(c1)Cc1ccccc1-3)C2=O`: 107% (inactive); for `COc1ccc(/C=C/c2nnc(/C=C/c3ccc(OC)c(OC)c3)o2)cc1OC`: 19% (inactive).
Consider `FC(F)(F)c1nn[nH]n1`, for which the growth is 99% (inactive).
On to `F`, for which the growth is 40.9% [6.87 mM] (inactive).
As for `CCCCCCCC/C=C\CCCCCCCCOc1ccccc1CC(=O)NCC[N+]1(C)CCCC1`, the growth is 40.3% (inactive).
The same measure for `CNCCCOc1c(Br)cc(CCNC(=O)/C(Cc2cc(Br)c(OC)c(Br)c2)=N/O)cc1Br`: 3.11% (active); for `c1ccc(-c2n(Cc3ccc4ccccc4n3)cc[n+]2Cc2ccc3ccccc3n2)cc1`: -12.3% (active).
The same measure for `CCCCCCCC/C=C\CCCCCCCCOc1ccccc1CC(=O)NCC[N+](C)(C)C`: 68.9% (inactive); for `CC(C)(C)OC(=O)N1C/C(=C\c2cccs2)C(=O)/C(=C/c2cccs2)C1`: 87.5% (inactive); for `O=C1C=CC(=Nc2cc(Br)c(O)c(Br)c2)C=C1`: 51.4% (inactive).
For the compound `COc1ccc(-c2cc(-c3cccnc3)nc3sc4c(=O)n(-c5ccc(C)cc5)nnc4c23)cc1OC`, the growth was 88% (inactive).
On to `Cc1ccc(C)c2c1CCC2=O`, for which the growth was 63.4% (inactive).
Consider `OC1CCCN(Cc2ccccc2)C1` (stereo not given), for which the growth is 103% (inactive).
Next, `CC(C)(C)Nc1nc2c(OCCc3ccccc3)cccn2c1-c1ccccc1Cl`: -27.8% (active); `COC(=O)N[C@H]1CCc2c(Cl)c(OC)c(OC)c(OC)c2-c2ccc(SC)c(=O)cc21`: -18.8% (active); `CN1C(=O)C(C(=O)/C=C/c2ccccc2C(=O)O)C(=O)N(C)C1=O`: 102% (inactive).
Turning to `C=C(C)[C@H]1CC/C(C)=C/CC[C@]2(C)O[C@H]2CC/C(COC(C)=O)=C\C1=O`, the growth was 115% (inactive).
With `CCOC(=O)c1ccc(C(C)(C)C)cc1`, the growth was 107% (inactive).
Take `CCn1c(=S)sc2c(Nc3ccc(F)cc3)nc(-c3cccnc3)nc21`: the growth was 79.8% (inactive).
Turning to `COc1ccc(OC)c(Nc2nnc(-c3ccc(Cl)cc3)o2)c1`, the growth was 74.2% (inactive).
Consider `COc1cc2c(cc1OC)N(CCO)C1=C(C(=O)OC1)C2c1ccc(Cl)c(Cl)c1` (stereo not given), for which the growth was 112% (inactive).
For `OCCN1CCCCCCC1`, the growth is 101% (inactive).
Next, `COc1cc(C2=N/C(=C\c3cc4ccccc4nc3Oc3ccccc3)C(=O)N2C(=N)N)cc(OC)c1OC`: 67.9% (inactive); `COc1ccc(-c2nc3sccn3c2-c2ccnc(S(C)(=O)=O)n2)cc1`: -25.9% (active).
In the case of `Cc1nc(C)c(C(=O)O)cc1C(=O)O`, the growth is 109% (inactive).
The same measure for `CN(C)c1ccc(C2C(C#N)=C(/N=C/c3ccccc3)Oc3c2ccc2ccccc32)cc1` (stereo not given): 86.3% (inactive); for `CC(C)c1ccc(Cc2cnc(NC(=O)c3cc(Br)cs3)s2)cc1`: -4.52% (active); for `COc1cc(Cc2cc(-c3ccccc3)nn(Cc3ccccc3)c2=O)cc(OC)c1OC`: 28.4% (inactive).
